# Most compounds without a hit are left out; they make up all but 3.8% or so of the library.
# tim23-1 inh: growth inhibitors of tim23-1 mutant yeast, primary screen, luminescence, uHTS; S. cerevisiae tim23-1 growth, BacTiter-Glo luminescence, 24 h; inhibition, % at 20 µM; 1.3% of 330,000 active; AID 463212, 2010;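 active = growth inhibition of the mutant yeast at or above 50%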;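 note: temperature-sensitive mutant grown at 25 °C; plate controls were DMSO-treated mutant yeast for no effect and medium wells lacking yeast for full effect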
# NLRP3 yeast inh: NALP3 inflammasome inhibitors in reconstituted yeast, primary screen, luminescence, uHTS | 0.39% of 330,000 active | inhibition, % at 10 µM | Yeast reconstituted NLRP3/ASC/caspase-1, beta-gal luminescence, 24 h;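 active = inhibition of 50% or more; inactive = inhibition below 50%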;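 note: plate controls were induced DMSO wells for no effect and uninduced yeast grown without galactose for full effect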
# Yeast superoxide: reduction of superoxide in aged yeast, primary screen, HTS. S. cerevisiae aged cells, superoxide DHE fluorescence; active compounds read low. superoxide response (% of plate mean), % at 10 µM. 0.18% of 330,000 active. AID 2690, 2010;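 active = superoxide response under a set limit, about three screen SD below normal, cut at about 65% in these data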;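 note: yeast aged for seven days with compound at 30 °C before DHE staining; 100% = average MFI of all compound-treated wells on the plate with controls excluded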
# TIM10 inh: growth inhibitors of isogenic TIM10 control yeast, primary screen, counter-screen for tim10-1 yeast inhibitor project, luminescence, uHTS; inhibition, % at 10 µM; S. cerevisiae TIM10 strain growth, BacTiter-Glo luminescence, 24 h; 1.4% of 330,000 active;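 active = inhibition of 40% or more at the single tested concentration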;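 note: wild-type TIM10 isogenic control strain grown at permissive 25 °C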
# tim10-1 inh: growth inhibitors of tim10-1 mutant yeast, primary screen, luminescence, uHTS. S. cerevisiae tim10-1 ts strain growth, BacTiter-Glo, 24 h. inhibition, % at 20 µM. 2.2% of 330,000 active. AID 463190, 2010;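 active = inhibition of at least 40%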;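 note: mutant grown at 25 °C; 0% = DMSO wells with yeast and 100% = wells holding no yeast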
# NALP3 confirm: NALP3 inhibitors retested in yeast, confirmation, luminescence, single concentration. 81% of 1,300 active. yeast expressing human NALP3. shares compounds with NLRP3 yeast inh. inhibition, % at 10 µM; in the data active = inhibition above about 48%
# Casp1 ASC ctr: CASP1-PYCARD signaling inhibition in yeast, confirmatory test, counterassay for NLRP3 inhibitor program, one-dose; shares compounds with NLRP3 yeast inh; yeast expressing Caspase-1-ASC, luminescence counter screen; inhibition, % at 10 µM; 66% of 1,000 active
# NALP3 retest: NALP3 inhibitors in yeast, repeat test, confirmation, luminescence, single concentration, retest; shares compounds with NLRP3 yeast inh; yeast expressing human NALP3, luminescence read-out; inhibition, % at 10 µM; 53% of 1,000 active; AID 488794, 2010
# tim10-1 confirm: growth inhibitors of tim10-1 mutant yeast, confirmation, single concentration, luminescence, S. cerevisiae. shares compounds with tim10-1 inh. S. cerevisiae tim10-1 ts strain growth, BacTiter-Glo, 24 h. inhibition, % at 20 µM. 56% of 7,400 active. AID 463213, 2010;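 active = inhibition of yeast growth at or above a set limit in either of two repeat tests at 20 µM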;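 note: tim10-1 mutant grown at permissive 25 °C to find synthetic lethal compounds; 0% = DMSO yeast wells and 100% = medium wells without yeast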
# TIM10 conf: growth inhibitors of wild-type TIM10 yeast, confirmation, counter-screen for tim10-1 synthetic lethality project, single concentration, luminescence, S. cerevisiae; inhibition, % at 10 µM; 63% of 4,600 active; S. cerevisiae tim10 strain growth, BacTiter-Glo luminescence, 24 h; shares compounds with TIM10 inh;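 active = inhibition of yeast growth at or above a set limit in either of two replicates at 10 µM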;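 note: this counterscreen used the strain with wild-type TIM10; 0% = yeast with DMSO and 100% = medium wells lacking yeast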
# tim23-1 confirm: tim23-1 mutant yeast growth inhibitors, confirmation, luminescence, single concentration; shares compounds with tim23-1 inh; S. cerevisiae tim23-1 growth, BacTiter-Glo luminescence, 24 h; inhibition, % at 20 µM; 83% of 4,400 active; AID 463218, 2010;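 active = inhibition above about 39% in either of two replicate wells at 20 µM, limit read from the data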;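 note: temperature-sensitive tim23-1 mutant grown at 25 °C; 0% = DMSO wells with yeast and 100% = medium wells without yeast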
# * marks the source's active call; other numbers are inactive results; . = no result shown. Cut-off read from the data, not from the text of the source, unless noted: active = inhibition above about 50%; inactive = the rest.
SMILES,tim23-1 inh,NLRP3 yeast inh,Yeast superoxide,TIM10 inh,tim10-1 inh,NALP3 confirm,Casp1 ASC ctr,NALP3 retest,TIM10 conf,tim23-1 confirm,others
CC1CC1C(=O)Nc1ccc(-c2ccccc2)cc1 (stereo unspecified),43,51*,100,43*,35,64*,.,.,36*,.,
CC(C)(C)C(=O)/C(=C\c1ccc([N+](=O)[O-])cc1)n1cncn1,-57,74*,88,61*,36,65*,.,.,-22,.,
COc1cc2oc3ccccc3c(=O)c2cc1OC,63*,62*,114,7,43*,72*,55*,59*,.,53*,tim10-1 confirm=21
COc1ccc2c(c1)CC/C2=N\OC(=O)c1cccc(C)c1,53*,52*,104,83*,62*,5,.,.,-13,82*,tim10-1 confirm=41*
Cc1c(Cl)cccc1-n1c(SCC(=O)N2CCC(C(=O)O)CC2)nc2ccccc2c1=O,19,16,103,2,16,.,.,.,.,.,
Cc1ccc(-c2cc(NC(=O)CCl)n(-c3ccccc3)n2)cc1,35,54*,98,14,25,33,.,.,.,.,
CCOC(=O)c1cccc(NC(=O)c2cccs2)c1,57*,61*,92,65*,36,79*,51*,53*,57*,80*,
CCNC(=O)c1c(O)c2ccccc2[nH]c1=O,54*,68*,79,27,13,79*,53*,71*,.,41*,
N#Cc1cc2c(nc1SCc1nc3ccccc3[nH]1)CCC2,35,66*,79,73*,42*,79*,.,.,67*,.,tim10-1 confirm=35*
O=C1OCCN1C(=O)[C@H]1[C@H](c2ccc(Cl)cc2)C(c2cccc(Cl)c2)=NN1c1ccccc1,14,-1,.,14,27,.,.,.,.,.,
COc1ccc2[nH]c3c(c2c1)CCN1C(=O)C(CC(=O)NCCc2ccccn2)C[C@H](C(=O)N2CCCCC2)[C@@]31C (stereo partly specified),24,.,102,2,-2,.,.,.,.,.,
O=C(Nc1nc2c(s1)CCCC2)c1cccs1,6,50*,89,44*,44*,55*,88*,72*,12,.,tim10-1 confirm=30*
C=CCN(Cc1nc(-c2ccccc2)no1)C(=O)c1ccco1,16,20,88,-5,12,.,.,.,.,.,
O=C(O)c1cccc(-n2sc3ccccc3c2=O)c1,9,23,98,2,1,.,.,.,.,.,
COc1ccc(C(=O)NCCn2ccc3ccccc32)c(OC)c1,41,25,103,28,9,.,.,.,.,.,
O=C(O)c1ccc(N=Nc2c(O)ccc3ncccc23)cc1,37,55*,83,15,42*,82*,54*,53*,.,.,tim10-1 confirm=34*
COc1ccc(CC(=O)OCC(=O)Nc2cccc(Cl)c2)cc1,24,11,101,6,16,.,.,.,.,.,
CC(/C=N/NC(=O)c1cccs1)=C\c1ccccc1,53*,54*,105,8,-16,69*,63*,53*,.,48*,
Cc1sc(NC(=O)c2cccs2)nc1-c1ccccc1,33,68*,90,47*,15,67*,55*,46,28,.,
COc1ccc2c(c1O)C(=O)c1ccccc1C2=O,15,26,89,-19,-19,.,.,.,.,.,
CCC(CC)C(=O)c1c[nH]c(C(=O)NCc2ccc(F)cc2)c1,16,2,97,21,-9,.,.,.,.,.,
N#Cc1nc(COc2ccccc2)oc1N1CCCCCC1,18,52*,106,75*,18,71*,50,37,4,.,
N#CCCN(CCC#N)S(=O)(=O)c1ccc(C(=O)Nc2nnc(C3=COCCO3)o2)cc1,3,16,88,7,11,.,.,.,.,.,
O=C(Cn1nnc2ccccc21)Nc1ccc(Cl)cn1,11,16,91,4,9,.,.,.,.,.,
COc1c[nH]n(C2CCCCC2)c(=O)c1=O,40,57*,93,40*,23,77*,59*,67*,23,.,
SMILES,tim23-1 inh,NLRP3 yeast inh,Yeast superoxide,TIM10 inh,tim10-1 inh,NALP3 confirm,Casp1 ASC ctr,NALP3 retest,TIM10 conf,tim23-1 confirm,others
COc1ccccc1CNC(=O)C1CCN(S(=O)(=O)c2ccc3c(c2)C(C)(C)C(=O)N3C)CC1,15,-10,102,3,13,.,.,.,.,.,
COc1cccc(/C=C2\C(=O)N(c3cccc(C)c3)C(=O)c3ccccc32)c1,75*,0,95,41*,43*,.,.,.,46*,68*,tim10-1 confirm=46*
CC(CC(=O)NCc1ccc(Cl)cc1)c1ccccc1 (stereo unspecified),-2,41,103,-22,0,.,.,.,.,.,
COc1ccc2[nH]c3c(C)c4ccncc4c(C)c3c2c1,50*,89*,106,59*,58*,96*,99*,91*,71*,69*,tim10-1 confirm=26
Cc1ccc2c(cnn2C(=O)CCC(=O)NCc2ccccc2Cl)c1,-4,29,108,-8,-25,.,.,.,.,.,
CC(C)(C)n1cnc2cc(NC(=O)c3cccs3)ccc21,53*,57*,108,61*,25,74*,60*,45,55*,71*,
COCCCNC(=O)CN1C(=O)COc2ccc(S(=O)(=O)N3CCOCC3)cc21,2,4,95,7,-9,.,.,.,.,.,
O=C(N/N=C/c1ccco1)c1cc2ccccc2o1,66*,64*,88,41*,23,74*,64*,63*,12,64*,
CC1(C)CC(=O)C(N=Nc2ccc(-c3ccccc3)cc2)=C(O)C1,0,18,99,-11,0,.,.,.,.,.,
NS(=O)(=O)c1ccc(N=Nc2c(O)ccc3ccccc23)cc1,17,15,83,18,33,.,.,.,.,.,

# Bioassay records from PubChem BioAssay.
